Only some compounds are listed: those with a hit (about 1.8% of all), similar ones and a draw of the others.
INS-1E GSIS act: GLuc luminescence reporter in INS-1E cells, primary screen for activators of glucose-dependent secretion of insulin. INS-1E GLuc reporter insulin secretion, 2-3 h. activation, % at 16.6 µM. actives 0.61% (n = 370,000);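 active = lowest replicate activation of at least 40%, so every replicate reaches that level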;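 also: 0% = median of neutral control wells and 100% = median of IBMX positive control wells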
NRP1-CendR mod: alters CendR peptide binding to human NRP-1. O14786. FAM-RPARPAR peptide binding to NRP-1, fluorescence polarization. inhibition, % at 25 µM. actives 0.85% (n = 360,000). AID 602438;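 active = inhibition or corrected inhibition above about 18%, plus a signal ratio from 0.5 to 1.5, limit read from the data, passing the limit was not always enough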
Target sequence (O14786 whole entry, looked up): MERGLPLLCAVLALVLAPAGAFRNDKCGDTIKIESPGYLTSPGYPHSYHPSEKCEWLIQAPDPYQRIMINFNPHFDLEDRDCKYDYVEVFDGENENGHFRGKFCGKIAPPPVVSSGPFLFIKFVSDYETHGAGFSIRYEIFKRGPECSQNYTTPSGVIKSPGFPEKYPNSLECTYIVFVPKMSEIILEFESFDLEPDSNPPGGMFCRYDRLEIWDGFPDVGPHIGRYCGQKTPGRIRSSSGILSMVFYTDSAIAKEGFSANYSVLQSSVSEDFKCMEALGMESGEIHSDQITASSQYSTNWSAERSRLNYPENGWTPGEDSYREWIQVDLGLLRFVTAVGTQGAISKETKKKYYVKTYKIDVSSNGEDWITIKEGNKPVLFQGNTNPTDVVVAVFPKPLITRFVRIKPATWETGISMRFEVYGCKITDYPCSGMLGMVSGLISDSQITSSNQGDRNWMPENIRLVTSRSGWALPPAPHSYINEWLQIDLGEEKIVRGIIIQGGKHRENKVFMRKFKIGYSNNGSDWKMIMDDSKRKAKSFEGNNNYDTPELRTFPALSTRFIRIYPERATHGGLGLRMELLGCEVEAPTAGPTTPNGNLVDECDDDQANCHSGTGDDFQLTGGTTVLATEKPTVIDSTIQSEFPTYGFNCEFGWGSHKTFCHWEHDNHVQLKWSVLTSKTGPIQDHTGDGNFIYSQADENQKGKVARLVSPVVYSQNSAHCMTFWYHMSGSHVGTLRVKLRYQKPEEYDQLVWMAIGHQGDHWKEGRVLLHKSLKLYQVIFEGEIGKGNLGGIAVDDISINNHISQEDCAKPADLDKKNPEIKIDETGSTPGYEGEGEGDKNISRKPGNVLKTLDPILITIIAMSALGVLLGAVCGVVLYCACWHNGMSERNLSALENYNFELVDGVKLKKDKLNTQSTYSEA
iPSC survival up: hiPSC single-cell survival enhancement; ATPlite luminescence; 100% = ROCK inhibitor wells, 0% = DMSO; survival enhancement, % at 20 µM; actives 0.044% (n = 360,000); AID 602274; in the data active = survival enhancement above about 18%;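 also: cells exposed to compounds for 16 hours before the ATP read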
ARNT TACC3 PPI: ARNT/TACC3 interaction disruption | actives 0.66% (n = 390,000) | inhibition, % at 9.99 µM | AlphaScreen His-ARNT PAS-B/GST-TACC3 binding, luminescence; TACC3 fragment carries E629A point mutation | Q9Y6A5;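 active = mean inhibition of replicates at least 50% and at least half of replicates each reaching 50%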;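 also: 0% = complete ARNT plus TACC3 wells and 100% = ARNT alone without TACC3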
ABCB6 inh MLPCN: inhibitors of human ABC transporter ABCB6 | Q9NP58 | actives 0.19% (n = 360,000) | K562-ABCB6 porphyrin accumulation, flow cytometry, 1 h; hits give low values | fluorescence ratio to DMSO, % at 10 µM | AID 602162;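 active = fluorescence ratio to DMSO below 75%, the collection mean minus 3 SD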;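 also: signal is porphyrin accumulated inside mitochondria; 100% equals median channel fluorescence of DMSO control wells; lower ratio means ABCB6 inhibition with less porphyrin fluorescence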
Numbers without * were called inactive.

`Cc1ccc(C2(c3noc(CN(C)Cc4cnn(C)c4)n3)CCCC2)cc1` gave INS-1E GSIS act -18.0, NRP1-CendR mod 34.3*, iPSC survival up 0.4 and ABCB6 inh MLPCN 101.0.
For CCCC(=O)Nc1ccc2c(c1)C(=O)N(C)C[C@@H](OC)[C@H](C)CN(C(=O)CN(C)C)[C@@H](C)CO2 the results were INS-1E GSIS act -1.0 and ARNT TACC3 PPI -4.0.
`O=[N+]([O-])c1cc(Cl)c(O)c2ncccc12` gave INS-1E GSIS act -7.2, NRP1-CendR mod 3.5, iPSC survival up -0.6, ARNT TACC3 PPI 57.1* and ABCB6 inh MLPCN 101.0.
For COCC(=O)Nc1ccc2c(c1)OC[C@H](C)N(Cc1cccc(F)c1)C[C@H](C)[C@@H](OC)CN(C)C2=O the results were INS-1E GSIS act -17.0.
`C=C1C(=O)[C@]23C[C@H]1CCC2[C@@]1(C)C(C[C@@H]3O)[C@](C)(C(=O)OC)CC[C@@H]1O` (some centres undefined) gave INS-1E GSIS act 86.8*, NRP1-CendR mod -2.6, iPSC survival up -4.8 and ABCB6 inh MLPCN 111.0.
For CCC(=O)N1CCN(c2nnc(-c3ccccc3)c3ccccc23)CC1 the results were INS-1E GSIS act 23.7, NRP1-CendR mod 0.8, iPSC survival up 0.1, ARNT TACC3 PPI 0.4 and ABCB6 inh MLPCN 100.0.
Screening CC1(C)CCCC(C)(C)N1CC(O)COCCOc1ccc(Br)cc1 (centres undefined) returned INS-1E GSIS act 51.2*, NRP1-CendR mod -5.2, iPSC survival up -0.2, ARNT TACC3 PPI 7.8 and ABCB6 inh MLPCN 90.0.
Screening N#C[C@@H]1[C@H](c2ccc(C3=CCCC3)cc2)[C@@H](CO)N1C(=O)NC1CCCCC1 returned INS-1E GSIS act -1.0.
COc1ccc(NC(=O)Nc2ccc3c(c2)CC(=O)N([C@H](C)CO)C[C@H](C)[C@@H](CN(C)C(=O)Nc2ccc(F)cc2)O3)cc1 was read as INS-1E GSIS act 9.5.
For CO[C@@H]1CN(C)C(=O)c2cc(NS(=O)(=O)CC(F)(F)F)ccc2OC[C@H](C)N(C(=O)c2ccc3c(c2)OCO3)C[C@@H]1C the results were INS-1E GSIS act 20.5 and ARNT TACC3 PPI -0.1.
Screening Cc1ccccc1-c1ccc([C@H]2[C@@H](CO)N3CCCCN(C(=O)NC4CCCC4)C[C@H]23)cc1 returned INS-1E GSIS act -0.4 and ARNT TACC3 PPI -13.1.
For CCC(=O)Nc1nnc(-c2ccco2)o1 the results were INS-1E GSIS act -1.2, NRP1-CendR mod 5.6, iPSC survival up -0.9, ARNT TACC3 PPI 7.7 and ABCB6 inh MLPCN 93.0.
Screening COc1cc(C(=O)OCCCOC(=O)c2cc(OC)c(OC)c(OC)c2)cc(OC)c1OC returned INS-1E GSIS act 40.7, NRP1-CendR mod 22.2*, iPSC survival up -0.3, ARNT TACC3 PPI -10.2 and ABCB6 inh MLPCN 92.0.
`Cc1cccc(S(=O)(=O)N2C[C@@H]3[C@H](c4ccccc42)[C@H](CO)N3C(=O)CC2CC2)c1` gave INS-1E GSIS act 2.8 and ARNT TACC3 PPI 8.7.
Screening O=c1c2c(nc3c(-c4ccccc4)c[nH]n13)CCC2 returned INS-1E GSIS act 14.5, NRP1-CendR mod -6.8, iPSC survival up -3.3, ARNT TACC3 PPI 5.9 and ABCB6 inh MLPCN 96.0.
`CN=c1scc(-c2ccccc2F)n1/N=C(\C)c1cccnc1` gave INS-1E GSIS act -5.8, NRP1-CendR mod 1.1, iPSC survival up -2.6, ARNT TACC3 PPI 39.5* and ABCB6 inh MLPCN 98.0.
`C[C@@H]1CN([C@H](C)CO)C(=O)c2cc(NC(=O)Cc3ccccc3)ccc2O[C@@H](C)CCCCO[C@@H]1CN(C)C(=O)C1CCCCC1` gave INS-1E GSIS act -19.9 and ARNT TACC3 PPI -2.7.
`C[C@H](CO)N1C[C@H](C)[C@@H](CN(C)Cc2ccc3c(c2)OCO3)Oc2ccc(NS(=O)(=O)c3cn(C)cn3)cc2C1=O` gave INS-1E GSIS act 1.2 and ARNT TACC3 PPI -0.3.
Screening CN(C)c1ccc(/C=C(\NC(=O)c2ccccc2)C(=O)NCCN2CCOCC2)cc1 returned INS-1E GSIS act 40.5*, NRP1-CendR mod -13.6, iPSC survival up 0.6, ARNT TACC3 PPI -1.1 and ABCB6 inh MLPCN 94.0.
`Cc1ccc(Oc2ccccc2/C=C2\SC(=O)N(C)C2=O)cc1` gave NRP1-CendR mod -12.5, iPSC survival up -1.1, ARNT TACC3 PPI -9.4 and ABCB6 inh MLPCN 74.0*.
Screening C[C@@H]1CN([C@H](C)CO)S(=O)(=O)c2ccc(C#CC(C)(C)O)cc2O[C@H]1CN(C)CC1CC1 returned INS-1E GSIS act 1.5 and ARNT TACC3 PPI -6.3.
For CC(c1cccs1)N(Cc1ccco1)C(=O)Nc1ccc(Cl)c(Cl)c1 (centres undefined) the results were INS-1E GSIS act -20.2, NRP1-CendR mod -9.4, iPSC survival up -1.3, ARNT TACC3 PPI 4.9 and ABCB6 inh MLPCN 97.0.

High-throughput results from PubChem BioAssay.
